Sampled rows, rich in hits. Any-hit rate of the full collection: about 3.6%.
CF NFkB inh: inhibitors of PAF-induced NF-kB signaling, primary screen, cell-based, GFP fluorescence, uHTS. KKLEB NF-kB-GFP reporter, GFP fluorescence overnight. inhibition, % at 5 µM. hit rate 0.86% among 360,000;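 active = at least 50% inhibition at 5 µM, scaled per plate between neutral and stimulator controls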;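 also: PAF is a Pseudomonas aeruginosa culture filtrate used as stimulus; plate controls were PAF-stimulated DMSO wells for no effect and unstimulated DMSO wells for full effect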
KKLEB cytotox: cytotoxicity in KKLEB CF airway cells, primary screen, cytotoxicity control for CF NF-kB inhibitor project, cell-based, uHTS, fluorescence assay plates | KKLEB CF airway cells viability, ATPlite luminescence, overnight; active compounds read low; cells stimulated with P. aeruginosa culture filtrate | activity change (cytotoxicity), % at 5 µM | hit rate 0.36% among 360,000;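 active = corrected activity change at or below -50% at 5 µM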
Mdm2 MdmX PPI: inhibitors of human Mdm2-MdmX association, primary screen, cell-based, luminescence, split luciferase, SaOS-2, uHTS. SaOS-2 split-luciferase Mdm2/MdmX complementation. hit rate 3% among 330,000. Protein Mdm4 (Homo sapiens) + E3 ubiquitin-protein ligase Mdm2 (Homo sapiens), …. AID 485346, 2010. inhibition, % at 8 µM;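 active = inhibition of at least 50% at 8 µM in the primary screen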
Target sequence (O15151 whole entry, looked up): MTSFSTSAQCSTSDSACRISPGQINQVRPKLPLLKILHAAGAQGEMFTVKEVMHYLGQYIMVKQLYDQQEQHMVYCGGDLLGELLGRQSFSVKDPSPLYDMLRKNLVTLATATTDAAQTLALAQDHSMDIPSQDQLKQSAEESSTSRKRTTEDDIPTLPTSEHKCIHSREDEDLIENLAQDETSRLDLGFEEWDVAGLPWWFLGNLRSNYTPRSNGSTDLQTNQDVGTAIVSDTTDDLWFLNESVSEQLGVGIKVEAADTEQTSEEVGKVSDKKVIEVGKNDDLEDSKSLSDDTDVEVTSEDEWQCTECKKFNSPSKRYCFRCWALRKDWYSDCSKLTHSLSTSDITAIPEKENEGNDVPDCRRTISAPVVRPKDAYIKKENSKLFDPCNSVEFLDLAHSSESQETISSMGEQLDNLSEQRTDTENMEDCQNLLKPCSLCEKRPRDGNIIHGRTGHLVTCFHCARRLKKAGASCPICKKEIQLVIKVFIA
Target sequence (Q00987 whole entry, looked up): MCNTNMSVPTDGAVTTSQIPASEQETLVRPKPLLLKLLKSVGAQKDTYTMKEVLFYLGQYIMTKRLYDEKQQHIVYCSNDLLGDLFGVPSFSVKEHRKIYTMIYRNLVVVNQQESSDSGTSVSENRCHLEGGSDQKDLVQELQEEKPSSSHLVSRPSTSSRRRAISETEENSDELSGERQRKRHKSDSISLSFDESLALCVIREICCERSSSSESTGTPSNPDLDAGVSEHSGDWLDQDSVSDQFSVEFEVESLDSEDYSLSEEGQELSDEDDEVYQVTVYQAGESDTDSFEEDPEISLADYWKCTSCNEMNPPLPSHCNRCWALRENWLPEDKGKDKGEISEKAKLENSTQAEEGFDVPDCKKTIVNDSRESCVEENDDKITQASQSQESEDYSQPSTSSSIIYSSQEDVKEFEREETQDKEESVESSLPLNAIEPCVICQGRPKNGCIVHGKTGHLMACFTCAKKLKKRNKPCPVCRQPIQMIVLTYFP
LGR2 antag: inhibitors of bursicon-induced LGR2 CRE-luciferase signal, primary screen, cell-based, HEK293, CRE-luciferase reporter, bursicon stimulation | bursicon-stimulated, 4 h | inhibition, % at 9.99 µM | hit rate 0.35% among 380,000;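 active = drop in luminescence signal, shown as inhibition above about 50% in the replicate tests, limit read from the data, passing the limit was not always enough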;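 also: agonist challenge used bursicon conditioned medium at about half maximal strength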
Peg3 promoter: Peg3 promoter-driven luciferase inhibitors, primary screen, cell-based, HeLa, luciferase luminescence. HeLa PEG-Prom luciferase reporter, overnight. inhibition, % at 20 µM. hit rate 1.7% among 360,000. AID 588405, 2011;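 active = inhibition of at least 50% at 20 µM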
HSP90 inh: HSP90 inhibitors, primary screen, cell lysate, luminescence; Heat shock protein HSP 90 (rabbit reticulocyte lysate; luciferase refolding); Rabbit reticulocyte lysate, luciferase refolding luminescence, 3 h; inhibition, % at 5.6 µM; hit rate 0.91% among 290,000; AID 1789, 2009;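 active = inhibition above the screen-wide mean plus 3 SD, computed separately per campaign, cut at about 16% in these data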;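 also: 0% = DMSO wells and 100% = 60 µM geldanamycin wells; inhibitors lower the luminescence because luciferase stays unfolded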
Mdm2 MdmX conf: Mdm2-MdmX complex disruptors, retested hits, confirmation, luminescence, single concentration | shares compounds with Mdm2 MdmX PPI | Mdm2-MdmX binding, luminescent assay | inhibition, % at 8 µM | hit rate 55% among 10,000 | AID 489028, 2010; in the data active = inhibition above about 40%
Full FLuc ctr: full-length luciferase signal inhibition, confirmation, counter-screen for Mdm2/MdmX interaction inhibitor project, cell-based, single concentration, SaOS-2 | shares compounds with Mdm2 MdmX PPI | hit rate 77% among 6,200 | inhibition, % at 8 µM | AID 504607, 2011 | SaOS-2 full-length luciferase counterscreen, luminescence;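 active = mean inhibition at 8 µM reaching about 37%, which flags the compound as non-specific, limit read from the data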;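 also: p53-null SaOS-2 cells with luciferase driven by a doxycycline-inducible promoter; compound on cells about two nights before reading with doxycycline added after day one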
* = called active by the depositor; u = inconclusive; x = no result given.

SMILES	CF NFkB inh	KKLEB cytotox	Mdm2 MdmX PPI	LGR2 antag	Peg3 promoter	HSP90 inh	Mdm2 MdmX conf	others
C[C@H]1CN([C@@H](C)CO)C(=O)c2cccc(NC(=O)C3CCOCC3)c2O[C@@H]1CN(C)S(=O)(=O)c1cccs1	x	x	x	-6	x	x	x
OC1(c2ccccc2)CCN(Cc2ccccc2)CC1	-2	-8	-2	-5	2	1	x
Cc1cccc(N2CCN(C(=O)c3ccc(CS(=O)(=O)c4ccccc4C)o3)CC2C)c1 (stereo unspecified)	53*	-11	65*	x	52*	2	52*	Full FLuc ctr=82*
COc1ccc2ccccc2c1/C=N\NC(=O)c1cccnc1	-21	-2	27	-8	-1	x	x
COc1cccc(NC(=O)c2ccc(CN3CCN(c4ccccc4)CC3)cc2)c1	-32	6	57*	0	8	3	32
CC(C)=CCSc1nnc([C@@H](NC(=O)OC(C)(C)C)C(C)C)o1	-1	8	10	x	2	-4	x
CC12CC(c3ccccc3O1)N(C(=O)c1ccco1)C(=S)N2c1ccc(F)cc1 (stereo unspecified)	9	-9	51*	x	45	2	30
Nc1ccc(C23CC4CC(CC(CO)(C4)C2)C3)cc1	-7	-3	10	x	-36	0	x
CC1(C)CC(=O)C2=C(C1)NC1=C(C(=O)c3ccccc31)C2c1ccccc1 (stereo unspecified)	-3	8	0	x	6	-5	x
COc1ccc(S(=O)(=O)N(C)C[C@H]2Oc3ccc(NC(=O)CCC(F)(F)F)cc3C(=O)N([C@@H](C)CO)C[C@H]2C)cc1	x	x	x	11	x	x	x
Cc1ccc2c(c1)S/C(=C/c1ccc[n+](C)c1)N2CCO	-9	13	-3	36	5	-3	x
COc1ccc(C)c2sc(N(CCN(C)C)C(=O)c3ccc(S(=O)(=O)N(C)c4ccccc4)cc3)nc12	23	-13	x	-16	-4	x	x
COCC(=O)N[C@H]1C=C[C@H](CC(=O)N2CCCCC2)O[C@@H]1CO	x	x	x	0	x	x	x
Cc1c(C2(O)CCCCC2)[nH]c2ccc(C(F)(F)F)cc12	2	7	66*	-11	-28	x	31	Full FLuc ctr=62*
CN(C)C(=O)CCc1ccc2c3c([nH]c2c1)[C@]1(CCC2CCCC2)[C@@H](C(=O)N2CCOCC2)C[C@H](CC(=O)NCC24CC5CC(CC(C5)C2)C4)C(=O)N1CC3	18	-2	70*	24	35	x	63*	Full FLuc ctr=44*
O=C(C[C@H]1C[C@H]2c3cc(NC(=O)NC4CCCC4)ccc3O[C@H]2[C@H](CO)O1)NCc1ccccc1F	x	x	x	4	x	x	x
C[C@@H]1CN([C@@H](C)CO)S(=O)(=O)c2ccc(C3=CCCCC3)cc2O[C@@H]1CN(C)C(=O)c1ccncc1	x	x	x	1	x	x	x
Cc1ccc(NC(=O)CNC(=O)c2cccc(C)c2)nc1	-8	14	76*	12	-10	x	48*	Full FLuc ctr=62*
COC(=O)c1ccc2c(c1)C(C)(C)C(/C=C/c1ccc(O)cc1)=[N+]2C	97*	-56*	85*	u	107*	3	100*	Full FLuc ctr=51*
Cc1nn(CC(=O)NCc2cccc3ccccc23)c(=O)c2ccccc12	-4	-4	85*	x	24	0	48*	Full FLuc ctr=64*
Cc1ccc(S(=O)(=O)N(C)C[C@H]2Oc3ccc(NC(=O)C4CCCCC4)cc3CC(=O)N([C@@H](C)CO)C[C@@H]2C)cc1	x	x	x	5	x	x	x
Cc1cccc(-n2ncc3c(=O)[nH]c(SCC(=O)NCCC4=CCCCC4)nc32)c1	-5	6	90*	6	13	x	5
CN(c1ccccc1)S(=O)(=O)c1ccc(Cl)c(C(=O)Nc2ccncc2)c1	46	-35	31	-16	18	x	x
COC(=O)CC1COc2ccccc2N1S(=O)(=O)c1ccc(OC)cc1 (stereo unspecified)	10	-12	55*	24	35	5	51*	Full FLuc ctr=61*
O=C(CCl)Nc1cccc(Oc2ccccc2)c1	-38	-24	94*	5	12	2	21
SMILES	CF NFkB inh	KKLEB cytotox	Mdm2 MdmX PPI	LGR2 antag	Peg3 promoter	HSP90 inh	Mdm2 MdmX conf	others
COc1cccc(C#Cc2ccc3c(c2)[C@@H]2[C@@H](CCN2C(=O)CC2CC2)[C@H](CO)N3)c1	x	x	x	-3	x	x	x
O=C(CN1C(=O)/C(=C/c2c(F)cccc2Cl)Oc2ccccc21)NCc1ccco1	x	x	64*	x	x	2	49*	Full FLuc ctr=102*
COc1cc([N+](=O)[O-])ccc1NC(=O)c1cccc(NC(=O)C(C)C)c1	-15	1	10	-14	-1	-3	x
COCC#Cc1cnc2c(c1)C(=O)N([C@@H](C)CO)C[C@@H](C)[C@@H](CN(C)Cc1ccccc1F)O2	x	x	x	-6	x	x	x
COCC(=O)N(C)C[C@@H]1Oc2ncc(C#C[C@H](C)O)cc2C(=O)N([C@H](C)CO)C[C@H]1C	x	x	x	-2	x	x	x
O=C(C[C@@H]1C=C[C@H](NC(=O)c2ccncc2)[C@H](CO)O1)NCC1CCCCC1	x	x	x	-4	x	x	x
C=C1C(C(=O)Nc2ccc(OCC)cc2)C1C(=O)Nc1ccc(OCC)cc1 (stereo unspecified)	7	1	37	14	6	0	x
Cc1ccc(CS(=O)(=O)c2ccccc2-c2nnc(-c3ccc(Cl)cc3)o2)cc1	38	-28	55*	x	21	-5	18
O=C(C#Cc1cccc([N+](=O)[O-])c1)c1ccccc1	97*	-64*	73*	x	107*	-2	63*	Full FLuc ctr=52*
FC(F)(F)c1nc(-c2cccs2)ncc1-c1nnnn1-c1ccc(Cl)cc1	4	2	69*	x	69*	3	36
O=C(O)C[C@H]1CC[C@H](NC(=O)c2ccncc2)[C@@H](CO)O1	x	x	x	-5	x	x	x
Cc1nn(-c2ccccc2)c(C)c1/C=N/NC(=O)c1cc(-c2ccc(Cl)s2)[nH]n1	33	-6	56*	x	43	1	59*	Full FLuc ctr=49*
C=CCC[C@H](Cc1ccc(F)cc1)C(=O)OC[C@@H](Cc1c[nH]c2ccccc12)NC(=O)[C@H](CC=C)CC(=O)N(CCO)Cc1ccccc1	14	-12	94*	19	64*	x	34
O=c1cc(CN2CCN(c3ccc(F)cc3)CC2)c2cc3c(cc2o1)CCCC3	1	2	68*	9	19	0	1
COc1ccc(S(=O)(=O)Oc2ccc3ccccc3c2)cc1	9	-13	-19	-36	-77	2	x
COc1ccc(S(=O)(=O)N[C@H]2CC[C@@H](CC(=O)NCCc3ccccc3)O[C@@H]2CO)cc1	x	x	x	9	x	x	x

High-throughput results as filed in PubChem BioAssay.
